The panel holds about 83,000 compounds, 20% with a hit somewhere; the sample as a whole holds those more often.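 The test compound was applied at a single concentration to cells in 96-well plates for 48 hours, and percent growth was recorded.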 Unmarked numbers belong to inactive results. Activity calls are given as the source filed them. The calls were made as follows: active = growth percent below 10; inactive = the rest.

The subject of the experiment is A549/ATCC NSCLC. The experiment can be described thus: NCI-60 one-dose screen, 48 h (100 = growth as untreated, 0 = no growth, -100 = all killed). To be noted: 10 µM unless noted.
Consider `COc1ccc(/C(C)=N/NS(=O)(=O)c2ccc(C)cc2)cc1OC`, for which the growth is 102%.
Regarding `C[C@@H]1C(=O)N(C[C@@H](Cc2ccccc2)NC(=O)OCc2ccccc2)[C@]1(Cc1ccccc1)C(=O)OCc1ccccc1`, the growth is 22.8%.
Consider `NC(=Nc1ccc(N)cc1)C(N)=Nc1ccc(N)cc1`, for which the growth is 68.4%.
The same measure for `N#Cc1c(NC(=O)c2ccccc2I)sc2c1CCCC2`: 53.6%.
For `Cc1ccc(Nc2ccc(Nc3ccc(C)cc3S(=O)(=O)O)c3c2C(=O)c2ccccc2C3=O)c(S(=O)(=O)O)c1`, the growth was 112%.
With `C=C1C(=O)O[C@H]2[C@H]1CC/C(Cn1cc(CNCCc3c[nH]c4ccc(Cl)cc34)nn1)=C\CC[C@@]1(C)O[C@@H]21`, the growth is 84.1%.
As to `Cn1cc(Nc2nccc(-c3ccc(N4CCCC4)c(C#N)c3)n2)cn1`, the growth was 22.6%.
Consider `CSc1ncc(C)c(Nc2ccc(Cl)cc2)n1`, for which the growth was 96.4%.
Take `COc1cc(/C=C2\C=C(c3ccccc3)N(CCc3ccccc3)C2=O)cc(OC)c1OC`: the growth was 70.4%.
In the case of `O=c1cc(-c2ccc(OCc3ccccc3)cc2)oc2c(I)c(OCc3ccccc3)cc(OCc3ccccc3)c12`, the growth was 96.4%.
The same measure for `CC(=O)Nc1nccs1`: 99.3%; for `N[C@H]1CCC[C@@H]1NCCCCN1C(=O)c2cccc3cccc(c23)C1=O`: 53.3%; for `N=C(N)c1ccc(-c2ccc(-c3ccc(Cl)cc3Cl)o2)nc1`: 6.38% (active).
For `O=C1N/C(=N/O)S/C1=C/c1cn(-c2ccccc2)nc1-c1ccccc1` the value was 93.6%; for `C[C@@H]1CC[C@@H]2[C@@H]1[C@H](OC(=O)c1ccc3ccccc3c1)[C@]1(C3CCCCC3)C[C@@H](OC(=O)CO)[C@@]2(C)O1`, 48.8%.
For `CN(C)c1ccc(C#Cc2c(F)cccc2Cl)cc1` the value was 87.5%.
Consider `CCCN1CCN(c2ccc3nc(-c4ccc5nc(-c6cc(OC)c(OC)c(OC)c6)[nH]c5c4)[nH]c3c2)CC1`, for which the growth is 106%.
In the case of `O=C(NCCOCCOCCOCCNC(=O)c1cc2c(o1)C(=O)c1ccccc1C2=O)NC12CC3CC(CC(C3)C1)C2`, the growth was -47.6% (active).
As for `COc1cc2c(cc1OC)-c1ccc3cc4c(cc3c1N(CCN(C)C)C2)OCO4`, the growth is -57.3% (active).
Regarding `O=C(NC(=S)Nc1ccc(-c2nc3ccccc3[nH]2)cc1)c1ccc2ccccc2c1`, the growth was 26.3%.
Take `CC[C@@H](C[C@H](CCO)c1ccccc1)c1cc2ccccc2o1`: the growth is 84.3%.
Take `NC(N)=N/N=C/c1ccc(Br)cc1`: the growth was 34.6%.
On to `CN(C)CCOC(=O)Nc1ccc(Cl)cc1`, for which the growth was 94.7%.
For the molecule `O=C(/C=C/C12c3ccccc3C(c3ccccc31)C1C(=O)N(c3ccc(Cl)cc3)C(=O)C12)c1ccccn1` (centres undefined), the growth was 5.63% (active).
As for `OC(c1cccc(OCc2ccccc2)c1)c1nnc(-c2ccccc2)o1` (centres undefined), the growth is 95.1%.
Take `O=C1N(c2ccccc2)C(=S)N[C@]12[C@H](c1ccccc1)C1CCCN1[C@]21C(=O)NC2C=CC(Cl)=C[C@H]21` (some centres undefined): the growth is 75.4%.
Turning to `COC(=O)/C(=C\c1ccc(OC)cc1)C(=O)N1c2ccccc2Sc2ccccc21`, the growth was 56.2%.
On to `Cc1ccc(S(=O)(=O)Nc2sccc2-c2nc(-c3ccccc3)no2)cc1`, for which the growth was 90.3%.
`CCNCCNc1cc(-c2ccc(C(F)(F)F)cc2)c(C#N)c2nc3cc(Cl)c(Cl)cc3n12`: the growth is -88.4% (active).
Turning to `COc1ccc(/C=C(\C#N)n2nnc3ccccc32)cc1`, the growth was 19.5%.
For `CC(C)n1nc(C#Cc2cccc3cc(-c4cccc(C(F)(F)F)c4)ncc23)c2c(N)ncnc21`, the growth is 44.4%.
As to `COC(=O)CNC(=O)C(=O)c1c(O)c(O)c(C(C)C)c2cc(C)c(-c3c(C)cc4c(C(C)C)c(O)c(O)c(C(=O)C(=O)NCC(=O)OC)c4c3O)c(O)c12`, the growth is 11%.
For `NC(=O)c1c(NC(=O)c2ccc(C(F)(F)F)cc2Cl)sc2c1CCC(=O)C2` the value was 9.42% (active); for `C[C@@H](C[C@H](CCOCc1cccnc1)c1ccccc1)c1cc2ccccc2o1`, 90.2%.
Turning to `CCn1c(Sc2nnc(Nc3ccccc3)s2)nc2c1c(=O)n(C)c(=O)n2C`, the growth was 99.9%.
`Cc1cc(Cl)nc(N(CCCNc2ccnc3cc(Cl)ccc23)Cc2ccccn2)n1`: the growth was 56.1%.
As for `OC(CBr)c1ccnc2ccccc12` (centres undefined), the growth was 96.3%.
With `COc1cc(C2C=C(c3cccc(NC(C)=O)c3)Nc3ncnn32)cc(OC)c1OC` (centres undefined), the growth is 45.5%.
In the case of `CCCCOC(=O)c1ccc(NC(=O)C(C)N2CCOCC2)cc1` (centres undefined), the growth was 97.3%.

The record behind these values is PubChem BioAssay (NCI).
